Source: PubChem BioAssay (Tox21)
Records with an inconclusive call do not appear. Where a call stands in place of a potency, no number is given. A number with no mark means an inactive call. The source made the active and inactive calls. The call rests on the fitted dose curve; in most records, active means well fitted cell-killing curve with a large enough effect in the repeat runs; inconclusive means weak or mixed curves, or effect the other way; inactive means flat fitted curve, though single readings scatter.

Experiments:
[1] = cAMP Responsive Elements (CRE) small molecule antagonists, cell-based qHTS assay: qHTS cell viability counter screen (AID 2060913); further: nearly all actives have a fitted effect of over 40% in size
In short: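 CRE-bla HEK293T cells were seeded in assay medium with 10% dialyzed FBS, incubated 18 hrs at 37 C, then exposed to compounds plus 0.25 uM final NKH477 for 3 hrs. Viability was read by CellTiter-Glo luminescence after 30 min, in the same wells.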

[2] = cAMP Responsive Elements (CRE) small molecule agonists, cell-based qHTS assay: qHTS cell viability counter screen (AID 2060914);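 further: viability read after 3 h of compound exposure; nearly all actives have a fitted effect of over 50% in size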
In short: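 HEK 293T CRE-bla; DMEM + 10% dialyzed FBS, 25 mM HEPES; 18 h pre-incubation; compound 3 h, 37 °C/5% CO2; CellTiter-Glo added after reporter read; luminescence after 30 min RT.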

For `O=C(CCCCCCC(=O)Nc1ccccc1)NO`, the Potency [1] was “inactive” and the Potency [2] was “inactive”.

For `CC(C)(C)NCC(O)c1ccc(O)c(CO)c1` (configuration not stated), the Potency [1] was “inactive” and the Potency [2] was “inactive”.

For `CC1COc2c(N3CCN(C)CC3)c(F)cc3c(=O)c(C(=O)O)cn1c23` (configuration not stated), the Potency [1] was “inactive” and the Potency [2] was “inactive”.

With `CC(C)(Oc1ccc(C2CC2(Cl)Cl)cc1)C(=O)O` (configuration not stated) the Potency [1] was “inactive” and the Potency [2] was “inactive”.

For `C=CC(C)(O)CC/C=C(/C)CCC=C(C)C` (configuration not stated), the Potency [1] was “inactive” and the Potency [2] was “inactive”.

For `CCCCC/C=C/CC1CC(=O)OC1=O` (configuration not stated), the Potency [1] was “inactive” and the Potency [2] was “inactive”.

`CCn1cc(C(=O)O)c(=O)c2cnc(N3CCCC3)nc21` gave a viability change, negative = cytotoxic [1] of 3.75% [at 8.39 µM] and an activity change, negative = cytotoxicity [2] of -22.5% [at 8.39 µM].

With `O=C(OCC(O)CO)c1ccccc1Nc1ccnc2cc(Cl)ccc12` (configuration not stated) the Potency [1] was “inactive” and the Potency [2] was “inactive”.

For `CC(=O)CCC(=O)O`, the Potency [1] was “inactive” and the Potency [2] was “inactive”.

For `CC(CCc1ccc2c(c1)OCO2)NN` (configuration not stated), the Potency [1] was “inactive” and the Potency [2] was “inactive”.

With `CCC(C)C1N=C(C)C(C)S1` (configuration not stated) the Potency [1] was “inactive” and the Potency [2] was “inactive”.

With `Nc1cc(-c2ccncc2)c[nH]c1=O` the Potency [1] was “inactive” and the Potency [2] was “inactive”.

In the case of `CC(C)(C)C(=O)NCCCC(=O)O`, the Potency [1] is reported as “inactive” and the Potency [2] is reported as “inactive”.

In the case of `C#CCN(C)CCCOc1ccc(Cl)cc1Cl`, the Potency [1] is reported as “inactive” and the Potency [2] is reported as “inactive”.

In the case of `COc1c(Cl)ccc(Cl)c1C(=O)O`, the Potency [1] is reported as “inactive” and the Potency [2] is reported as “inactive”.

With `CC(C)(O)C(=O)c1ccc(OCCO)cc1` the Potency [1] was “inactive” and the Potency [2] was “inactive”.
